Results filed as inconclusive are left out. A structure can be active in one record and inactive in another. Active and inactive are the calls of the source. Unless noted, the call rests on the fitted dose curve; in most records, active means well fitted curve in the direction sought with a large enough effect in the repeat runs; inconclusive means weak or mixed curves; inactive means no such curve, though single readings can be large; an effect the other way counts as inactive or inconclusive.

A short description of assay [1]: qHTS assay to identify small molecule agonists of the peroxisome proliferator-activated receptor delta (PPARd) signaling pathway - cell viability counter screen (AID 743211). Further: nearly all actives have a fitted effect of over 55% in size. In a few lines: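 Tox21 library compounds, delivered in DMSO, were incubated 17 h with PPARd-bla HEK293H cells; cytotoxicity was taken from CellTiter-Glo luminescence read 30 min after reagent addition.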

The target in assay [2] is Peroxisome proliferator-activated receptor delta (Homo sapiens) (UniProt Q03181). As to the kind of experiment: qHTS assay to identify small molecule agonists of the peroxisome proliferator-activated receptor delta (PPARd) signaling pathway (AID 743212; calls by dose curve). The method, boiled down: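 HEK293H UAS-bla reporter cells, human PPARd system; compounds delivered in DMSO after 5 h plating, then at 37 C. Beta-lactamase FRET read, 2 h RT substrate step.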

The nature of assay [3]: qHTS assay to identify small molecule antagonists of the peroxisome proliferator-activated receptor delta (PPARd) signaling pathway - cell viability counter screen (AID 743213). Further: nearly all actives have a fitted effect of over 50% in size. Further: potency means the concentration at half of the fitted maximal effect. The method, boiled down:
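Same-well viability: cells pre-incubated 5 h, dosed with compound plus 300 nM L165041, kept 17 h at 37 C, FRET substrate 2 h RT, then CellTiter-Glo 30 min RT and luminescence.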
In general terms: In qHTS, concentration-response curves come from the screen itself.

Assay [4] addresses Peroxisome proliferator-activated receptor delta (Homo sapiens) (UniProt Q03181). Description: qHTS assay to identify small molecule antagonists of the peroxisome proliferator-activated receptor delta (PPARd) signaling pathway (AID 743215; active means well fitted inhibition curve with a large enough effect in the signal ratio in the repeat runs, not every such curve was filed as active; the % refers to the signal ratio;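 further: cells stimulated with agonist L165041 at 300 nM final during compound exposure; series mostly up to about 62 µM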). The method, boiled down:
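With L165041 present at 300 nM final, compounds were incubated 17 h at 37 C on PPARd UAS-bla HEK293H cells. A FRET-based beta-lactamase substrate was then applied for 2 h at room temperature and fluorescence intensity recorded.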

Assay [5] in a line: qHTS assay to identify small molecule agonists of the farnesoid-X-receptor (FXR) signaling pathway - cell viability counter screen (AID 743218). Further: nearly all actives have a fitted effect of over 45% in size. The method, boiled down:
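After 16 h at 37 C with test compounds, FXR-bla HEK 293T cells were given LiveBLAzer B/G substrate for 2 h at RT and then CellTiter-Glo; luminescence was taken after 30 min.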

Assay [6] is described as follows: qHTS assay to identify small molecule antagonists of the farnesoid-X-receptor (FXR) signaling pathway - cell viability counter screen (AID 743221; active means well fitted cell-killing curve with a large enough effect in the repeat runs, not every such curve was filed as active; further: nearly all actives have a fitted effect of over 50% in size). The method, boiled down:
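Cytotoxicity is taken from ATP luminescence (CellTiter-Glo, 30 min, room temperature) in FXR-bla HEK 293T cells previously incubated 16 h at 37 C with compound and chenodeoxycholic acid at 50 uM final.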

Assay [7] has as its target Vitamin D3 receptor (Homo sapiens) (UniProt P11473). As to the kind of experiment: qHTS assay to identify small molecule agonists of the vitamin D receptor (VDR) signaling pathway (AID 743222; calls by dose curve). In a few lines:
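VDR-bla cells were seeded, left 4 h, treated with compounds in DMSO for 16 h, incubated 2 h at RT with B/G FRET substrate, and read for fluorescence.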

Assay [8] deals with Bile acid receptor (Homo sapiens) (UniProt Q96RI1). As to the kind of experiment: qHTS assay to identify small molecule antagonists of the farnesoid-X-receptor (FXR) signaling pathway (AID 743217; active means well fitted inhibition curve with a large enough effect in the signal ratio in the repeat runs, not every such curve was filed as active; the % refers to the signal ratio). In a few lines:
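In this cell-based antagonist screen, inhibition of CDCA-driven (50 uM final) UAS-beta-lactamase expression in HEK 293T cells was measured by FRET fluorescence following 16 h compound exposure at 37 °C.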

The target of assay [9] is Vitamin D3 receptor (Homo sapiens) (UniProt P11473). Description: qHTS assay to identify small molecule antagonists of the vitamin D receptor (VDR) signaling pathway (AID 743223; active means well fitted inhibition curve with a large enough effect in the signal ratio in the repeat runs, not every such curve was filed as active; the % refers to the signal ratio). In a few lines: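 Quantitative HTS in VDR-bla reporter cells stimulated with 1alpha,25-dihydroxyvitamin D3, 3 nM final. Compound exposure 16 h, 37C, 5% CO2. Read-out: beta-lactamase FRET substrate fluorescence, 2 h RT.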

Assay [10] addresses Bile acid receptor (Homo sapiens) (UniProt Q96RI1). Description: qHTS assay to identify small molecule agonists of the farnesoid-X-receptor (FXR) signaling pathway (AID 743220; active means well fitted activation curve with a large enough effect in the signal ratio in the repeat runs, not every such curve was filed as active; the % refers to the signal ratio). In a few lines: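 Beta-lactamase reporter under UAS control in GeneBLAzer FXR HEK 293T cells (5000/well) measured with LiveBLAzer FRET substrate after 2 h at room temperature. Compound exposure lasted 16 h at 37C.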
On the % scale 0 is the no-effect control and ±100 the full control effect.

Bile acid receptor (Homo sapiens), sequence (Q96RI1 whole entry, looked up): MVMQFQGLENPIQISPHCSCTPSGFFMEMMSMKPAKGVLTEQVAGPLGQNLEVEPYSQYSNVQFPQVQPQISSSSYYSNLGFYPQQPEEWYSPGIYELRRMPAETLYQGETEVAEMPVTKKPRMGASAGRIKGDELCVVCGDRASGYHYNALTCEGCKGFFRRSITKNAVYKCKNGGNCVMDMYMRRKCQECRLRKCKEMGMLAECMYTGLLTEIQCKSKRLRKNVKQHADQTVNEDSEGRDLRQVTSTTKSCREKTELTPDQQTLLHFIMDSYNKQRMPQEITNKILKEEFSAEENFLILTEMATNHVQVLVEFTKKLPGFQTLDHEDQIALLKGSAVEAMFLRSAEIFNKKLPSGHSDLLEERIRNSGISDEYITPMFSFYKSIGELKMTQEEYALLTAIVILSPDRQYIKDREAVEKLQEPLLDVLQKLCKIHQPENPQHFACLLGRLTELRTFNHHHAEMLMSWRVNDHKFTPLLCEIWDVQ
Vitamin D3 receptor (Homo sapiens), sequence (P11473 whole entry, looked up): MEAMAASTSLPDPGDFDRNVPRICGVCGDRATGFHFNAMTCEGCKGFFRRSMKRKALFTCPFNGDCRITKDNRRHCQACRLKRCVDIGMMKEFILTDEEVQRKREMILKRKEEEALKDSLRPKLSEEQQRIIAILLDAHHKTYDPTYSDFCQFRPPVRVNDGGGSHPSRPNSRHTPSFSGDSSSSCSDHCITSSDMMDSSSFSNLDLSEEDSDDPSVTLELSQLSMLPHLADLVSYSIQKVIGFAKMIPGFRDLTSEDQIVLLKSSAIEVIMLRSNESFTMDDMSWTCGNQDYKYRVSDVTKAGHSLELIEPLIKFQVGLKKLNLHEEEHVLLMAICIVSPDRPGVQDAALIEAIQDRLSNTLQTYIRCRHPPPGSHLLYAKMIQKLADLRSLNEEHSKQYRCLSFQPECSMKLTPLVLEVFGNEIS
Peroxisome proliferator-activated receptor delta (Homo sapiens), sequence (Q03181 whole entry, looked up): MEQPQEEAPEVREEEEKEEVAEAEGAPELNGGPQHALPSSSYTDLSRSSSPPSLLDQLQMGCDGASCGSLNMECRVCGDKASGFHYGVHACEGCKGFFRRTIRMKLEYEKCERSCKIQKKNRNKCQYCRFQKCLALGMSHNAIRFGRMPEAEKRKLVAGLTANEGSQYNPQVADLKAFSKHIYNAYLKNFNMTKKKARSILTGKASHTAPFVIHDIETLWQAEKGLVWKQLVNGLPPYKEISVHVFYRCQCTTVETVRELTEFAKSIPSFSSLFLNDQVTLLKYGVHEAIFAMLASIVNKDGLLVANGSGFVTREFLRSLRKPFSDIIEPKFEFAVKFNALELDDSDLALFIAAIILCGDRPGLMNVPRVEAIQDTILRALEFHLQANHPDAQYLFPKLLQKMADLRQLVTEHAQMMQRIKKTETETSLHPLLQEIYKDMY

Consider `CC1=CC2C3CC(C=C3C)C2C1` (configuration not stated), for which the Potency result in assay [1], in [3], in assay [4], in assay [5] and in [6] was “inactive” in each case. Moreover, the molecule was called inactive in assay [2] and in [7].
On to `CC(CCC(=O)O)(c1ccc(O)cc1)c1ccc(O)cc1`, for which the Potency result in [1], in assay [3], in assay [4], in assay [8], in [5] and in assay [6] was “inactive” each time. The molecule was called inactive in assay [2], in assay [7] and in assay [9].
In the case of `CCCCCCCCCC(=O)OC`, the Potency entry in assay [1], in assay [3], in [4], in [8], in assay [5] and in assay [6] was “inactive” each time. Besides, the call in [2] was inactive.
In the case of `COC(C)COC(C)COC(C)CO` (configuration not stated), the Potency result in [1], in [3], in assay [4], in assay [8], in [5] and in assay [6] was “inactive” in each case. Moreover, the result in assay [2], in [10], in assay [7] and in [9] was inactive.
`O=C=Nc1ccc(Cc2ccc(N=C=O)cc2)cc1`: the Potency entry in assay [1], in [3], in assay [4], in assay [8], in assay [5] and in assay [6] was “inactive” each time. For the same molecule, the molecule was classed as inactive in [2], in [7] and in [9].
For `CC(C)(C)NC(=O)[C@H]1CC[C@H]2[C@@H]3CC[C@H]4NC(=O)C=C[C@]4(C)[C@H]3CC[C@]12C`, the Potency entry in assay [1], in assay [3], in assay [4], in assay [5] and in assay [6] was “inactive” each time. For the same molecule, the molecule was called inactive in assay [2] and in [7].
For the molecule `C=CC(C)(CCC=C(C)C)OC(C)=O` (configuration not stated), the Potency entry in [1], in [3], in [4], in assay [8], in assay [5] and in [6] was “inactive” in each case. Besides, the result in assay [2], in assay [7] and in assay [9] was inactive.
With `c1cc(-c2ccncc2)ccn1`, the Potency result in [1], in assay [3], in [4], in assay [5] and in assay [6] was “inactive” each time. Also, the result in assay [2], in assay [7] and in assay [9] was inactive.
In the case of `c1ccc2c(c1)c1cccc3ccc4cccc2c4c31`, the Potency entry in [1], in [3], in assay [4], in [8], in [5] and in assay [6] was “inactive” throughout. Further, the call in [2], in assay [7] and in assay [9] was inactive.
Turning to `COc1ccc(C(=O)CC(=O)c2ccc(C(C)(C)C)cc2)cc1`, the Potency entry in assay [1], in assay [3], in assay [4], in assay [5] and in [6] was “inactive” throughout. Also, the molecule was called inactive in assay [2], in [7] and in assay [9].
On to `C[Si](C)(C)O[Si](C)(C)C`, for which the Potency result in [1], in assay [3], in assay [4], in assay [8], in assay [5] and in assay [6] was “inactive” throughout. In addition, the molecule was called inactive in assay [2], in assay [7] and in assay [9].
Consider `CC(=O)C1(C)CC2=C(CCCC2(C)C)CC1C` (configuration not stated), for which the Potency entry in assay [1], in assay [3], in [4], in assay [5] and in assay [6] was “inactive” throughout. The molecule was classed as inactive in [2], in assay [7] and in assay [9].
For the molecule `OCCO`, the Potency entry in assay [1], in [3], in assay [4], in assay [8], in assay [5] and in assay [6] was “inactive” each time. Moreover, the molecule was classed as inactive in [2], in assay [7] and in assay [9].
In the case of `COc1ccccc1/C=C/C=O`, the Potency entry in [1], in assay [3], in assay [4], in [8], in assay [5] and in [6] was “inactive” in each case. In addition, the call in assay [2], in assay [7] and in [9] was inactive.
With `CC(C(=O)O)c1cccc(C(=O)c2ccccc2)c1` (configuration not stated), the Potency entry in assay [1], in assay [3], in assay [4], in assay [5] and in [6] was “inactive” each time. Further, in [2], the result was inactive.
Consider `O=CCCCC=O`, for which the Potency result in [1], in assay [3], in assay [4], in assay [8], in [5] and in assay [6] was “inactive” each time. For the same molecule, the result in assay [2], in assay [7] and in assay [9] was inactive.
In the case of `OC(CCl)CCl`, the Potency entry in [1], in [3], in assay [4], in assay [5] and in [6] was “inactive” in each case. Further, the call in assay [2], in [7] and in assay [9] was inactive.
`Cc1c(OCC(F)(F)F)ccnc1CS(=O)c1nc2ccccc2[nH]1` (configuration not stated): the Potency entry in assay [1], in assay [3], in [4], in assay [8], in [5] and in assay [6] was “inactive” each time. The outcome in [2] was inactive.
Take `CCOC(=O)C(C#N)=C(c1ccccc1)c1ccccc1`: the Potency entry in assay [1], in assay [3], in [4], in assay [8], in [5] and in assay [6] was “inactive” each time. Further, the call in assay [2] was inactive.
Consider `Cn1cnc([N+](=O)[O-])c1Sc1ncnc2nc[nH]c12`, for which the Potency result in assay [1], in assay [3], in assay [4], in assay [5] and in [6] was “inactive” each time. Also, the molecule was called inactive in [2].
Turning to `CN1C(C(=O)Nc2ccccn2)=C(O)c2ccccc2S1(=O)=O`, the Potency entry in [1], in [3], in assay [4], in assay [8], in assay [5] and in assay [6] was “inactive” each time. Besides, the outcome in assay [2], in assay [7] and in assay [9] was inactive.
Consider `Cc1ncc[nH]1`, for which the Potency entry in assay [1], in [3], in assay [4], in assay [8], in assay [5] and in assay [6] was “inactive” in each case. Further, the call in assay [2], in assay [7] and in assay [9] was inactive.
For the molecule `CCCC(=O)O`, the Potency entry in assay [1], in [3], in assay [4], in [5] and in [6] was “inactive” each time. Also, the molecule was classed as inactive in assay [2], in [7] and in [9].
Take `OC1CCCCCCCCCCC1`: the Potency result in assay [1], in [3], in assay [4], in assay [5] and in assay [6] was “inactive” throughout. Besides, the result in [2] was inactive.
Consider `Brc1cc(Oc2cc(Br)c(Br)c(Br)c2Br)c(Br)c(Br)c1Br`, for which the Potency entry in [1], in [4], in [5] and in assay [6] was “inactive” each time. Also, the call in [2] was inactive. Further, the Potency in assay [3] is 55.2 µM (active) and inactive.
Consider `CN(C)CCN(Cc1cccs1)c1ccccn1`, for which the Potency result in assay [1], in assay [3], in assay [4], in assay [5] and in assay [6] was “inactive” in each case. Moreover, the molecule was called inactive in [2], in assay [7] and in assay [9].
With `CN(C)c1nc(N(C)C)nc(N(C)C)n1`, the Potency result in [1], in assay [3], in assay [4], in [8] and in [6] was “inactive” each time. Besides, the call in [2], in assay [7] and in assay [9] was inactive. The viability change, negative = cytotoxic in assay [5] was -6.22% [at 5.95 µM] (inactive).
With `O=S(=O)(O)c1ccc(O)cc1`, the Potency entry in [1], in [3], in [4], in assay [5] and in [6] was “inactive” throughout. The molecule was called inactive in assay [2], in [7] and in [9].
Turning to `CCC(C)(O)CCCC(C)C` (configuration not stated), the Potency result in assay [1], in assay [3], in assay [4], in assay [8], in assay [5] and in assay [6] was “inactive” each time. The outcome in assay [2] and in [10] was inactive.
For the molecule `CCC(C)CO` (configuration not stated), the Potency result in assay [1], in assay [3], in assay [4], in assay [8], in assay [5] and in assay [6] was “inactive” in each case. Besides, the result in [2], in assay [7] and in assay [9] was inactive.
With `COc1ccc(OC)c(C(O)CNC(=O)CN)c1` (configuration not stated), the Potency entry in assay [1], in assay [3], in [4], in assay [8], in assay [5] and in assay [6] was “inactive” throughout. For the same molecule, the call in [2], in [7] and in assay [9] was inactive.
With `Cc1cccc(C(=O)O)c1`, the Potency result in assay [1], in assay [3], in assay [4], in [5] and in assay [6] was “inactive” in each case. Moreover, the molecule was called inactive in assay [2], in [7] and in assay [9].
With `CC(C)Oc1ccc2c(=O)c(-c3ccccc3)coc2c1`, the Potency result in assay [1], in [3], in assay [4], in [8], in assay [5] and in assay [6] was “inactive” each time. For the same molecule, the molecule was called inactive in assay [2], in assay [7] and in assay [9].

Source of the values: PubChem BioAssay (Tox21).
